Measured values reported in PubChem BioAssay (NCI).
The panel holds about 83,000 compounds, 20% with a hit somewhere; the sample as a whole holds those more often.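 The test compound was applied at a single concentration to cells in 96-well plates for 48 hours, and percent growth was recorded.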 Unmarked numbers belong to inactive results. How the source made its calls: active means growth percent below 10; inactive means the rest.

The compounds below were run on HL-60(TB) leukemia (assay: NCI-60 one-dose screen, 48 h (100 = growth as untreated, 0 = no growth, -100 = all killed)). Settings: 10 µM unless noted.
Compound `Cc1ccc(-c2nc([P+](c3ccccc3)(c3ccccc3)c3ccccc3)c(N3C[C@H]4C[C@H](C3)c3cccc(=O)n3C4)o2)cc1` has a growth of 36.7%. Compound `O=c1cn[nH]c2ccc(Br)cc12` has a growth of 85.5%. With `O=C1c2ccccc2CCc2ccccc21` the growth was 90%. Work on `COc1ccccc1OCC(=O)Nc1sc2c(c1C(N)=O)CCC2` yielded a growth of 50.1%.
